Shown are actives, neighbours in structure and some others; about 1.3% of the full set was active somewhere.
SRC2 inh – inhibits human steroid receptor coactivator 2; Q15596; HEK293 GAL4-SRC2 luciferase reporter, luminescence; 370,000 compounds, 0.17% hits; inhibition, % at 9 µM;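 active means inhibition above the mean inhibition of all tested compounds plus 3 SD, set per campaign, cut at about 52% in these data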;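 further: 0% = DMSO treated cells and 100% = cells given Gossypol at 36 µM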
SRC3 inh – inhibitors of human steroid receptor coactivator 3 (SRC3); inhibition, % at 3.6 µM; Q9Y6Q9; HEK293 GAL4-SRC3 luciferase reporter, luminescence; AID 588352; 360,000 compounds, 0.17% hits;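 active means inhibition above a per-campaign cutoff, the mean of all compounds plus 3 SD, cut at about 60% in these data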;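 further: 0% = DMSO-treated cells and 100% = gossypol-treated cells at 36 µM; higher means less SRC3-driven luciferase light from the GAL4 reporter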
Gli-Sufu block – Gli-Sufu pathway antagonism; Sufu-KO-LIGHT fibroblasts, Gli luciferase reporter luminescence; 340,000 compounds, 0.74% hits; AID 588413; inhibition, % at 5 µM;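 active means inhibition above about 55%, limit read from the data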;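 further: 0% = DMSO-treated cells and 100% = wells with medium but no cells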
SRC1 inh – inhibits human SRC1 coactivator. HEK293 GAL4-SRC1 luciferase reporter, luminescence. inhibition, % at 3.6 µM. 360,000 compounds, 0.12% hits;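 active means inhibition above the campaign mean plus 3 SD, with each screening campaign given its own cutoff, cut at about 60% in these data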;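 further: 0% = DMSO treated cells and 100% = gossypol at 36 µM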
COUP-TFII inh – inhibitors of human COUP-TFII (NR2F2). HEK293T NGFI-A luciferase reporter, luminescence. inhibition, % at 8.6 µM. 370,000 compounds, 0.7% hits;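 active means inhibition above a per-plate cutoff, mean inhibition of test wells between control levels plus 3 SD, cut at about 38% in these data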;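 further: cells cotransfected with COUP-TFII expression vector driving the NGFI-A reporter; 0% = median of COUP-TF2 test wells and 100% = reporter-only cells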
LRH-1 inv ag – NR5A2 inverse agonism in reporter assay | inhibition, % at 3.6 µM | O00482 | HEK293T StAR-luciferase reporter, LRH-1 transfected, 24 h | AID 602396 | 360,000 compounds, 0.13% hits;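 active means inhibition above the mean inhibition of all tested compounds plus 3 SD, cut at about 73% in these data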;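 further: 0% = DMSO wells and 100% = reporter-only cells lacking LRH-1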
Target sequence (O00482 whole entry, looked up): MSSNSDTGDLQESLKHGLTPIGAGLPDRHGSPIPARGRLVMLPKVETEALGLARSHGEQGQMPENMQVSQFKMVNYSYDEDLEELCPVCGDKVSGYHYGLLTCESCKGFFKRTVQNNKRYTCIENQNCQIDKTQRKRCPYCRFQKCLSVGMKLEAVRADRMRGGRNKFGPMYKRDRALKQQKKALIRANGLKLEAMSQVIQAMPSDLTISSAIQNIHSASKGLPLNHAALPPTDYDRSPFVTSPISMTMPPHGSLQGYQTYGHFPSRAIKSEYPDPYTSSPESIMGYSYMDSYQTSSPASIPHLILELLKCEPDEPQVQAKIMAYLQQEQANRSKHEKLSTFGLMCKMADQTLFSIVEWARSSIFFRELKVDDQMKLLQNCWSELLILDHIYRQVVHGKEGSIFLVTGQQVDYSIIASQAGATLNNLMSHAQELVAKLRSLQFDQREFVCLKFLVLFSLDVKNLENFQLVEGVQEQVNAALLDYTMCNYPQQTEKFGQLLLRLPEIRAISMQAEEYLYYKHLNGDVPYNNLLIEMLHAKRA
Gli-Sufu confirm – confirmation of Gli-SUFU pathway antagonists. shares compounds with Gli-Sufu block. Sufu-KO-LIGHT cells, Gli luciferase reporter, luminescence. inhibition, % at 5 µM. 2,500 compounds, 40% hits;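 active means mean inhibition at 5 µM reaching about 45%, limit read from the data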;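 further: plate controls were DMSO-treated cells for no effect and wells lacking cells for full effect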
Gli cytotox – cytotoxicity counter-screen for Gli-SUFU antagonists; shares compounds with Gli-Sufu block; Sufu-KO-LIGHT cells cytotoxicity, ATP luminescence; cytotoxicity, % at 5 µM; 2,500 compounds, 32% hits;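 active means mean cytotoxicity at 5 µM above about 25%, limit read from the data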;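 further: cells exposed to compound overnight for roughly 16 to 18 hours; plate controls were DMSO wells with cells for no effect and medium without cells for full effect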
Wnt3a counter – counter-screen for Gli-SUFU antagonists: Wnt3a reporter inhibition | Wnt-LIGHT cells, Wnt3a-driven luciferase reporter, luminescence | AID 651995 | shares compounds with Gli-Sufu block | 2,500 compounds, 20% hits | inhibition, % at 6.25 µM;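 active means mean inhibition above about 25%, limit read from the data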
VP16 Luc counter – VP16 inhibition counter-screen for COUP-TFII; shares compounds with COUP-TFII inh; AID 687007; inhibition, % at 8.5 µM; 2,500 compounds, 25% hits; HEK293 Gal4-VP16 luciferase reporter, luminescence; in the data active means inhibition above about 13%
NR2F2 inh conf – COUP-TFII (NR2F2) inhibition, confirmation assay. HEK293 NGFI-A luciferase reporter, luminescence. 2,500 compounds, 45% hits. inhibition, % at 8.5 µM. shares compounds with COUP-TFII inh;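 active means mean inhibition over three repeats above a set limit taken from the earlier primary screen, cut at about 38% in these data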;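 further: 100% = cells given the luciferase reporter alone without the COUP-TF2 vector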
Numbers without * were called inactive.

Cc1cccnc1CN1CCN(C(=O)c2cc(COc3ccc4ncccc4c3)on2)CC1 was read as SRC2 inh 34, SRC3 inh 19, Gli-Sufu block 62*, SRC1 inh -55, COUP-TFII inh 63*, LRH-1 inv ag 30, Gli-Sufu confirm 66*, Gli cytotox 27*, Wnt3a counter 27*, VP16 Luc counter -1 and NR2F2 inh conf 38*.
`CCOCCCn1c(SCc2nc3ccccc3s2)nc2ccccc2c1=O` gave SRC2 inh -46, SRC3 inh -57, Gli-Sufu block 54, SRC1 inh -61, COUP-TFII inh -20, LRH-1 inv ag -25, Gli-Sufu confirm 30, Gli cytotox 16 and Wnt3a counter -145.
Screening Nc1nc(=O)n(C2CC(O)C(CO)O2)cc1F (stereo not drawn) returned SRC2 inh 10, SRC3 inh 61, Gli-Sufu block 66*, SRC1 inh 60, COUP-TFII inh -41, LRH-1 inv ag -27, Gli-Sufu confirm 47*, Gli cytotox 17 and Wnt3a counter 45*.
CC(Sc1nc2ccccc2c(=O)n1C)C(=O)N(C)C1CCCCC1 (stereo not drawn) was read as SRC2 inh 26, SRC3 inh 12, Gli-Sufu block 72*, SRC1 inh 18, COUP-TFII inh 46*, LRH-1 inv ag 28, Gli-Sufu confirm 61*, Gli cytotox 18, Wnt3a counter 10, VP16 Luc counter 6 and NR2F2 inh conf 26.
Cc1ccc(C)c(-c2cc(C(=O)N/N=C/c3cccnc3)c3ccccc3n2)c1 was read as SRC2 inh 3, SRC3 inh 12, Gli-Sufu block 52, SRC1 inh 5, COUP-TFII inh 7, LRH-1 inv ag 45, Gli-Sufu confirm 19, Gli cytotox 7 and Wnt3a counter -40.
For COc1cc(-c2nnc(-c3ccccc3)o2)cc(OC)c1OC the results were SRC2 inh -20, SRC3 inh -7, Gli-Sufu block -4, SRC1 inh -6, COUP-TFII inh -4 and LRH-1 inv ag -13.
O=C(Cn1cnc2ccccc21)Nc1ccc(SC(F)F)cc1 was read as SRC2 inh 23, SRC3 inh 20, Gli-Sufu block 65*, SRC1 inh -6, COUP-TFII inh 70*, LRH-1 inv ag 34, Gli-Sufu confirm 57*, Gli cytotox 37*, Wnt3a counter -7, VP16 Luc counter -4 and NR2F2 inh conf 46*.
`O=C(Nc1ccc(Br)cc1)OC1CC2CC1[C@H]1CCCCN1C2` (stereo partly drawn) gave SRC2 inh 5 and COUP-TFII inh -5.
Screening O=C(NCCc1c[nH]c2ccccc12)OCc1cn(-c2ccc(F)cc2F)nn1 returned SRC2 inh -2 and COUP-TFII inh 6.
`C[C@H]1C2CC(OC(=O)Nc3ccccc3C(F)(F)F)C(C2)[C@H]2CCCCN21` (stereo partly drawn) gave SRC2 inh 9 and COUP-TFII inh -11.
`CCN1/C(=C/C=C/c2oc3ccc(-c4ccccc4)cc3[n+]2CC)Oc2ccc(-c3ccccc3)cc21` gave SRC2 inh 29, SRC3 inh 48, Gli-Sufu block 88*, SRC1 inh 59, COUP-TFII inh 84*, LRH-1 inv ag 67, Gli-Sufu confirm 90*, Gli cytotox 35*, Wnt3a counter 39*, VP16 Luc counter 40* and NR2F2 inh conf 94*.
Screening CCOC(=O)C1CCCN(S(=O)(=O)c2ccc(S(=O)(=O)N(CC)CC)cc2)C1 (stereo not drawn) returned SRC2 inh 17, SRC3 inh 26, Gli-Sufu block 78*, SRC1 inh 7, COUP-TFII inh 68*, LRH-1 inv ag 43, Gli-Sufu confirm 74*, Gli cytotox 32*, Wnt3a counter 9, VP16 Luc counter 10 and NR2F2 inh conf 66*.
Screening Cc1cc(NC(=O)CSc2cc(Cl)ccc2Cl)n(-c2ccccc2)n1 returned SRC2 inh -4, SRC3 inh 19, Gli-Sufu block 52, SRC1 inh -49, COUP-TFII inh 7, LRH-1 inv ag 13, Gli-Sufu confirm 22, Gli cytotox 7 and Wnt3a counter -5.
Screening C[n+]1c2n(c3ccccc31)N=C(c1ccc(-c3ccccc3)cc1)CS2 returned SRC2 inh -54, SRC3 inh 63*, Gli-Sufu block 87*, SRC1 inh -5, COUP-TFII inh 70*, LRH-1 inv ag 58, Gli-Sufu confirm 89*, Gli cytotox 32*, Wnt3a counter 12, VP16 Luc counter 8 and NR2F2 inh conf 65*.
`Cc1ccc(NC(=O)C2CCN(S(=O)(=O)c3ccc(N4CCCC4=O)cc3)CC2)cc1Cl` gave SRC2 inh 38, SRC3 inh 6, Gli-Sufu block 81*, SRC1 inh -1, COUP-TFII inh 66*, LRH-1 inv ag 24, Gli-Sufu confirm 84*, Gli cytotox 41*, Wnt3a counter 8, VP16 Luc counter 2 and NR2F2 inh conf 46*.
`CCOc1ccc(C(C)=O)cc1CSC(=N)N` gave SRC2 inh 24, SRC3 inh 0, Gli-Sufu block -5, SRC1 inh -7, COUP-TFII inh 10 and LRH-1 inv ag -4.
For O=C(NCc1ccccc1)C(=O)NCC1OCCCN1S(=O)(=O)c1cccs1 (stereo not drawn) the results were SRC2 inh -1, SRC3 inh -8, Gli-Sufu block -9, SRC1 inh -36, COUP-TFII inh 1 and LRH-1 inv ag -9.
CC(C)(C)OC(=O)NC(Cc1ccccc1)C1CC(C#N)C(=O)O1 (stereo not drawn) was read as COUP-TFII inh -6.
CC12CCC3c4ccc(OCCCO)c([N+](=O)[O-])c4CCC3C1CCC2=O (stereo not drawn) was read as SRC2 inh -16 and COUP-TFII inh -15.
`O=C(O)CCC(=O)c1ccc2c(c1)OCCO2` gave SRC2 inh -38, SRC3 inh -1, Gli-Sufu block 3, SRC1 inh 0, COUP-TFII inh -14 and LRH-1 inv ag -11.
CC1=C(C(=O)Nc2ccccc2C)C(c2ccc(C)o2)C2=C(CCCC2=O)N1 (stereo not drawn) was read as SRC2 inh 1, SRC3 inh 3, Gli-Sufu block 97*, SRC1 inh 8, COUP-TFII inh -3, LRH-1 inv ag -11, Gli-Sufu confirm 15, Gli cytotox 6 and Wnt3a counter 35*.

From PubChem BioAssay
